Source: paper PMC5540273 (PLoS ONE, 2017)

Tests used:
Conditions in all cases: concentration: 1 μM,replicates: in singlicate; n = 1
[1] = tested on: CDK8
[2] = tested on: CDK9
[3] = tested on: CDKL1
[4] = tested on: CDKL2
[5] = tested on: CDKL3
[6] = tested on: CDKL5
[7] = tested on: CHEK1
[8] = tested on: CHEK2
[9] = tested on: CIT
[10] = tested on: CLK1
[11] = tested on: CLK2
[12] = tested on: CLK3
[13] = tested on: CLK4
[14] = tested on: CSF1R-autoinhibited
[15] = tested on: CSF1R
[16] = tested on: CSK
[17] = tested on: CSNK1A1L
[18] = tested on: CSNK1A1
[19] = tested on: CSNK1D
[20] = tested on: CSNK1E
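Note: KINOMEscan kinase panel screen.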

CC(C)N1C(=O)Cc2cc(Nc3ncc(C(F)(F)F)c(NCc4cccc(S(C)(=O)=O)c4)n3)ccc21
%Inh [1]: 0%
%Inh [2]: 19%
%Inh [3]: 0%
%Inh [4]: 19%
%Inh [5]: 0%
%Inh [6]: 1%
%Inh [7]: 0%
%Inh [8]: 0%
%Inh [9]: 21%
%Inh [10]: 51%
%Inh [11]: 34%
%Inh [12]: 0%
%Inh [13]: 38%
%Inh [14]: 0%
%Inh [15]: 8%
%Inh [16]: 14%
%Inh [17]: 2%
%Inh [18]: 0%
%Inh [19]: 0%
%Inh [20]: 0%

Cc1ccc(-n2nc(C(C)(C)C)cc2NC(=O)Nc2ccc(OCCN3CCOCC3)c3ccccc23)cc1 [GW839464]
%Inh [1]: 72%
%Inh [2]: 0%
%Inh [3]: 32%
%Inh [4]: 0%
%Inh [5]: 100%
%Inh [6]: 4%
%Inh [7]: 1%
%Inh [8]: 37%
%Inh [9]: 35%
%Inh [10]: 22%
%Inh [11]: 9%
%Inh [12]: 5%
%Inh [13]: 0%
%Inh [16]: 3%
%Inh [17]: 7%
%Inh [18]: 0%
%Inh [19]: 1%
%Inh [20]: 10%

Cc1cc2cn[nH]c2cc1-c1cccc2c(N)c(C(N)=O)nnc12
%Inh [1]: 10%
%Inh [2]: 5%
%Inh [3]: 29%
%Inh [4]: 28%
%Inh [5]: 0%
%Inh [6]: 6%
%Inh [7]: 0%
%Inh [8]: 90.9%
%Inh [9]: 0%
%Inh [10]: 22%
%Inh [11]: 11%
%Inh [12]: 15%
%Inh [13]: 0%
%Inh [14]: 0%
%Inh [15]: 6%
%Inh [16]: 98.3%
%Inh [17]: 35%
%Inh [18]: 34%
%Inh [19]: 22%
%Inh [20]: 30%

Cc1n[nH]c2ccc(-c3cc(OC[C@@H](N)Cc4ccccc4)cnc3-c3ccoc3)cc12.O=C(O)C(F)(F)F.O=C(O)C(F)(F)F [GSK507358]
%Inh [1]: 26%
%Inh [2]: 0%
%Inh [3]: 6%
%Inh [4]: 57%
%Inh [5]: 0%
%Inh [6]: 0%
%Inh [7]: 0%
%Inh [8]: 0%
%Inh [9]: 100%
%Inh [10]: 38%
%Inh [11]: 54%
%Inh [12]: 23%
%Inh [13]: 60%
%Inh [14]: 0%
%Inh [15]: 17%
%Inh [16]: 0%
%Inh [17]: 94.4%
%Inh [19]: 98%
%Inh [20]: 99.9%

NC(=O)c1cc(-c2ccccc2)cc2c(C3CCNCC3)c[nH]c12 [GSK301362]
%Inh [1]: 0%
%Inh [2]: 0%
%Inh [3]: 1%
%Inh [4]: 30%
%Inh [5]: 0%
%Inh [6]: 0%
%Inh [7]: 20%
%Inh [8]: 0%
%Inh [9]: 42%
%Inh [10]: 36%
%Inh [11]: 3%
%Inh [12]: 14%
%Inh [13]: 25%
%Inh [14]: 0%
%Inh [15]: 53%
%Inh [16]: 0%
%Inh [17]: 20%
%Inh [18]: 0%
%Inh [19]: 50%
%Inh [20]: 72%

CCN(CC)CCCCNc1ncc2cc(-c3c(Cl)cccc3Cl)c(NC(=O)NC(C)(C)C)nc2n1
%Inh [1]: 4%
%Inh [2]: 0%
%Inh [3]: 14%
%Inh [4]: 0%
%Inh [5]: 16%
%Inh [6]: 0%
%Inh [7]: 0%
%Inh [8]: 0%
%Inh [9]: 0%
%Inh [10]: 0%
%Inh [11]: 0%
%Inh [12]: 0%
%Inh [13]: 0%
%Inh [14]: 85%
%Inh [15]: 99.2%
%Inh [16]: 90.5%
%Inh [17]: 0%
%Inh [18]: 30%
%Inh [19]: 14%
%Inh [20]: 61%

O=C(NCCCN1CCOC1=O)c1cnc(NCc2cc(Cl)ccc2Cl)nc1NC1CCCC1
%Inh [1]: 17%
%Inh [2]: 5%
%Inh [3]: 25%
%Inh [4]: 13%
%Inh [5]: 29%
%Inh [6]: 0%
%Inh [7]: 9%
%Inh [8]: 8%
%Inh [9]: 25%
%Inh [10]: 0%
%Inh [11]: 1%
%Inh [12]: 0%
%Inh [13]: 4%
%Inh [14]: 12%
%Inh [15]: 32%
%Inh [16]: 12%
%Inh [17]: 5%
%Inh [18]: 34%
%Inh [19]: 12%
%Inh [20]: 76%

CNC(=O)c1ccccc1Sc1ccc2c(/C=C/c3ccccn3)n[nH]c2c1
%Inh [1]: 30%
%Inh [2]: 0%
%Inh [3]: 8%
%Inh [4]: 28%
%Inh [5]: 0%
%Inh [6]: 0%
%Inh [9]: 0%
%Inh [10]: 0%
%Inh [12]: 0%
%Inh [13]: 0%
%Inh [14]: 86%
%Inh [15]: 99.9%
%Inh [16]: 3%
%Inh [17]: 10%
%Inh [18]: 23%
%Inh [19]: 10%
%Inh [20]: 0%

Cl.Oc1cc(-c2nc(-c3ccccc3)[nH]c2-c2ccncc2)ccc1Cl [SB-386023]
%Inh [1]: 0%
%Inh [2]: 0%
%Inh [3]: 0%
%Inh [4]: 0%
%Inh [5]: 22%
%Inh [6]: 2%
%Inh [7]: 0%
%Inh [8]: 0%
%Inh [9]: 76%
%Inh [10]: 18%
%Inh [11]: 0%
%Inh [12]: 24%
%Inh [13]: 11%
%Inh [14]: 0%
%Inh [15]: 2%
%Inh [16]: 1%
%Inh [17]: 25%
%Inh [18]: 41%
%Inh [19]: 71%
%Inh [20]: 77%

C[C@@H]1CCN(C(=O)CC#N)C[C@@H]1N(C)c1ncnc2[nH]ccc12
%Inh [1]: 1%
%Inh [2]: 0%
%Inh [3]: 3%
%Inh [4]: 0%
%Inh [5]: 15%
%Inh [6]: 0%
%Inh [7]: 0%
%Inh [8]: 2%
%Inh [9]: 0%
%Inh [10]: 9%
%Inh [11]: 4%
%Inh [12]: 0%
%Inh [13]: 0%
%Inh [14]: 0%
%Inh [15]: 3%
%Inh [16]: 0%
%Inh [17]: 0%
%Inh [18]: 21%
%Inh [20]: 0%

CCn1c(-c2nonc2N)nc2c(C#CC(C)(C)O)nc(OCCN)cc21.Cl.Cl [GSK902056]
%Inh [1]: 17%
%Inh [2]: 0%
%Inh [3]: 0%
%Inh [4]: 21%
%Inh [5]: 0%
%Inh [6]: 5%
%Inh [7]: 12%
%Inh [8]: 0%
%Inh [9]: 48%
%Inh [10]: 13%
%Inh [11]: 7%
%Inh [12]: 27%
%Inh [13]: 20%
%Inh [14]: 0%
%Inh [15]: 11%
%Inh [16]: 0%
%Inh [17]: 18%
%Inh [18]: 0%
%Inh [19]: 0%
%Inh [20]: 41%

Cc1cc(C(=O)Nc2ccc(Oc3ccc4nc(NC(=O)C5CC5)cn4n3)cc2)nn1-c1ccccc1
%Inh [1]: 41%
%Inh [2]: 21%
%Inh [3]: 55%
%Inh [4]: 94%
%Inh [5]: 23%
%Inh [6]: 0%
%Inh [7]: 0%
%Inh [8]: 0%
%Inh [9]: 29%
%Inh [10]: 5%
%Inh [11]: 1%
%Inh [12]: 0%
%Inh [13]: 0%
%Inh [14]: 0%
%Inh [15]: 100%
%Inh [16]: 15%
%Inh [17]: 0%
%Inh [18]: 43%
%Inh [19]: 0%
%Inh [20]: 1%

O=C(NCCNc1ccnc(NCc2ccc(F)cc2)n1)c1cc2ccccc2s1 [GSK1379944]
%Inh [1]: 13%
%Inh [2]: 0%
%Inh [3]: 12%
%Inh [4]: 25%
%Inh [5]: 0%
%Inh [6]: 0%
%Inh [7]: 100%
%Inh [8]: 0%
%Inh [9]: 26%
%Inh [10]: 22%
%Inh [11]: 0%
%Inh [12]: 19%
%Inh [13]: 22%
%Inh [14]: 0%
%Inh [15]: 9%
%Inh [16]: 68%
%Inh [17]: 25%
%Inh [18]: 0%
%Inh [19]: 72%
%Inh [20]: 26%

Cl.Cl.NC[C@H](Cc1ccc(C(F)(F)F)cc1)NC(=O)c1cc(Br)c(-c2ccnc3[nH]ccc23)s1 [GSK1487252]
%Inh [1]: 17%
%Inh [2]: 0%
%Inh [3]: 6%
%Inh [4]: 0%
%Inh [5]: 0%
%Inh [6]: 0%
%Inh [7]: 14%
%Inh [8]: 18%
%Inh [9]: 72%
%Inh [10]: 62%
%Inh [11]: 39%
%Inh [12]: 22%
%Inh [13]: 57%
%Inh [14]: 3%
%Inh [15]: 0%
%Inh [16]: 0%
%Inh [17]: 16%
%Inh [18]: 27%
%Inh [19]: 55%
%Inh [20]: 54%

COc1ccc(C[C@@H](CN)NC(=O)c2cc(Br)c(-c3ccnc4[nH]ccc34)s2)cc1.Cl.Cl [GSK1389063]
%Inh [1]: 27%
%Inh [2]: 37%
%Inh [3]: 80%
%Inh [4]: 40%
%Inh [5]: 62%
%Inh [6]: 95.5%
%Inh [7]: 89%
%Inh [8]: 63%
%Inh [9]: 93.5%
%Inh [10]: 91.7%
%Inh [11]: 91.4%
%Inh [12]: 77%
%Inh [13]: 95.2%
%Inh [14]: 0%
%Inh [15]: 56%
%Inh [16]: 0%
%Inh [17]: 81%
%Inh [18]: 88%
%Inh [19]: 90%
%Inh [20]: 95.9%

CN(C)CC(O)COc1ccc(Nc2nccc(-c3cnn4nc(N5CCOCC5)ccc34)n2)cc1 (stereo not shown) [GW767488]
%Inh [1]: 10%
%Inh [2]: 49%
%Inh [3]: 67%
%Inh [4]: 100%
%Inh [5]: 99%
%Inh [6]: 98.2%
%Inh [7]: 0%
%Inh [8]: 47%
%Inh [9]: 95.2%
%Inh [10]: 94.9%
%Inh [11]: 96.6%
%Inh [12]: 11%
%Inh [13]: 88%
%Inh [14]: 15%
%Inh [15]: 32%
%Inh [16]: 24%
%Inh [17]: 15%
%Inh [18]: 92.2%
%Inh [19]: 41%
%Inh [20]: 29%

CC(C)Nc1cc(-c2ccc3c(N)n[nH]c3c2)nc(N)n1 [GSK2221681]
%Inh [1]: 0%
%Inh [2]: 0%
%Inh [3]: 0%
%Inh [4]: 0%
%Inh [5]: 0%
%Inh [6]: 0%
%Inh [7]: 0%
%Inh [8]: 81%
%Inh [9]: 1%
%Inh [10]: 74%
%Inh [11]: 44%
%Inh [12]: 23%
%Inh [13]: 63%
%Inh [14]: 0%
%Inh [15]: 4%
%Inh [16]: 0%
%Inh [17]: 5%
%Inh [18]: 18%
%Inh [19]: 34%
%Inh [20]: 22%

Cl.Cl.NC[C@H](CC1CCCCC1)NC(=O)c1cc(Br)c(-c2ccnc3[nH]ccc23)s1 [GSK1581427]
%Inh [1]: 0%
%Inh [2]: 5%
%Inh [3]: 12%
%Inh [4]: 18%
%Inh [5]: 0%
%Inh [6]: 0%
%Inh [7]: 60%
%Inh [8]: 0%
%Inh [9]: 99.6%
%Inh [10]: 77%
%Inh [11]: 71%
%Inh [12]: 57%
%Inh [13]: 69%
%Inh [14]: 0%
%Inh [15]: 48%
%Inh [16]: 0%
%Inh [17]: 42%
%Inh [18]: 53%
%Inh [19]: 86%
%Inh [20]: 85%

Nc1nc(Nc2ccccc2)cc(-c2ccc3c(N)n[nH]c3c2)n1 [GSK2225749]
%Inh [1]: 17%
%Inh [2]: 0%
%Inh [3]: 0%
%Inh [4]: 15%
%Inh [5]: 0%
%Inh [6]: 0%
%Inh [7]: 0%
%Inh [8]: 59%
%Inh [9]: 37%
%Inh [10]: 68%
%Inh [11]: 40%
%Inh [12]: 0%
%Inh [13]: 80%
%Inh [14]: 0%
%Inh [15]: 0%
%Inh [16]: 0%
%Inh [17]: 10%
%Inh [18]: 21%
%Inh [19]: 15%
%Inh [20]: 0%
